{"source": "PubChem BioAssay AID720504", "about": "(National Center for Advancing Translational Sciences (NCATS), 2013)", "note": "About 10,000 (2.8%) of roughly 360,000 compounds were called active. Inconclusive results (about 4%) are left out. The list comes from a sample in which actives are over-represented; it also holds similar structures and randomly drawn compounds. A number with no mark means an inactive call. Calls come from the whole dose curve; as a rule, active = well fitted inhibition curve with a large enough effect; inconclusive = small, poorly fitted or top-dose-only effect; inactive = flat fitted curve, though single readings scatter. % is set by controls: 0 for no effect and ±100 for the full control effect; potency is the fitted concentration of half-maximal effect.", "data": [{"molecular_target": "Serine/threonine-protein kinase PLK1 (Homo sapiens) (UniProt P53350)", "sequence (P53350 whole entry, looked up, the tested form may be a part)": "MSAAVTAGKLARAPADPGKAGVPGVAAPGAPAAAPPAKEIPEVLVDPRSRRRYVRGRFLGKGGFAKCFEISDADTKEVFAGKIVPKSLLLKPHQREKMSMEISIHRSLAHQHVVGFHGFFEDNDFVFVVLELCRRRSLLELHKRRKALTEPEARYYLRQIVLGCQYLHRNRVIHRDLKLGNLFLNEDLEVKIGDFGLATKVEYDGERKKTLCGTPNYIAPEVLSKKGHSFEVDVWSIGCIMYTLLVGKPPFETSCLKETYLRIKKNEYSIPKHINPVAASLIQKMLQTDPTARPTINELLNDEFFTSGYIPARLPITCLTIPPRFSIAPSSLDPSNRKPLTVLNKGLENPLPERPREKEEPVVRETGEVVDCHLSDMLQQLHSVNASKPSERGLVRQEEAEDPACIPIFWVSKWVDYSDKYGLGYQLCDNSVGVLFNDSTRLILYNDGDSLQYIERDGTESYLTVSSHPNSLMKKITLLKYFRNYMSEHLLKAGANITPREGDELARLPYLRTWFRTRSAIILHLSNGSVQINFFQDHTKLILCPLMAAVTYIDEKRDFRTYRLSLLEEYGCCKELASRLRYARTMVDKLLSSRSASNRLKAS", "test": "qHTS for Inhibitors of PLK1-PDB (polo-like kinase 1 - polo-box domain): Primary Screen; note: nearly all actives have a fitted effect of over 65% in size; for max response, negative = inhibition: series mostly up to about 57 µM", "details": "Plk1 PBD binding of FITC phosphopeptide, fluorescence polarization", "units": {"max response, negative = inhibition": "%"}, "values": [{"compound": "Cc1ccc(NC(=S)NCCc2ccc(Cl)cc2)c(C)c1", "max response, negative = inhibition": -3.36}, {"compound": "c1ccc(CSc2nnc(-c3ccco3)c(-c3ccco3)n2)cc1", "Potency": "11.2 µM (active)"}, {"compound": "CC(=O)Nc1ccc(S(=O)(=O)Nc2nccc(/C=C/c3ccccc3F)n2)cc1", "max response, negative = inhibition": -13.8}, {"compound": "CCOC(=O)c1cnc(SCC(=O)Nc2ccccc2C(=O)OC)nc1N", "max response, negative = inhibition": 0.561}, {"compound": "CC(C)[C@H](NC(=O)c1ccccc1F)C(=O)Nc1cccc(S(=O)(=O)N2CCOCC2)c1", "max response, negative = inhibition": 2.03}, {"compound": "CCCCOCCCNC(=O)C[C@@H]1C[C@@]2(C(=O)OC)CCCCC=C2N(CCC2=CCCCC2)C1=O", "max response, negative = inhibition": 1.64}, {"compound": "CC1CCN(C(=O)CSc2nnc(-c3ccco3)n2N)CC1", "max response, negative = inhibition": -0.744}, {"compound": "Cn1c(=O)c([N+](=O)[O-])c(Oc2ccccc2)c2ccccc21", "Potency": "23.8 µM (active)"}, {"compound": "CN(Cc1ccc(F)cc1)C(=O)COc1ccc2ccccc2c1", "max response, negative = inhibition": -5.68}, {"compound": "Cc1cccc(CN2CCN(C3CN(Cc4cn(Cc5ccccc5F)nn4)S(=O)(=O)C3)CC2)c1", "note": "(stereo not drawn)", "max response, negative = inhibition": 3.36}, {"compound": "CC(C)(C)c1ccc(C(CC(=O)O)NS(=O)(=O)Cc2ccccc2)cc1", "note": "(stereo not drawn)", "max response, negative = inhibition": -2.95}, {"compound": "O=C(CSc1ncn[nH]1)Nc1ccc(Br)cc1Br", "max response, negative = inhibition": -1.62}, {"compound": "CC(C)(C)c1nnc(NC(=O)C2c3ccccc3Oc3ccccc32)s1", "Potency": "2.67 µM (active)"}, {"compound": "CC1(C(=O)NS(=O)(=O)c2ccccc2)CCN1C(=O)C1CCCCC1", "note": "(stereo not drawn)", "max response, negative = inhibition": -5.58}, {"compound": "CCOc1cc(C=NNC(=O)CCCC(=O)NN=Cc2ccc(O)c(OCC)c2)ccc1O", "max response, negative = inhibition": -0.399}, {"compound": "COc1ccc(C(=O)NCc2nnc(SCCOc3ccccc3)n2C)cc1", "Potency": "16.8 µM (active)"}, {"compound": "COc1ccc(C(C)(C)C)cc1NC(=O)CN(C)C1=NS(=O)(=O)c2ccccc21", "max response, negative = inhibition": -6.05}, {"compound": "CCOCCC(=O)Nc1ccc2c(c1)c(=O)n(C)n2-c1ccc2ccccc2c1", "max response, negative = inhibition": -3.07}, {"compound": "C[C@@H]1CN([C@@H](C)CO)C(=O)c2c(c3ccccc3n2C)-c2ccccc2CO[C@H]1CN(C)C(=O)C1CC1", "max response, negative = inhibition": -5.93}, {"compound": "Cc1nccn1-c1ccc(NC(=O)[C@H]2O[C@@H](n3ccc(=O)[nH]c3=O)[C@H](O)[C@@H]2O)cc1", "max response, negative = inhibition": 0.546}, {"compound": "O=C(C1=C(O)C(=O)N(c2ncccn2)C1c1cccs1)c1ccco1", "note": "(stereo not drawn)", "max response, negative = inhibition": -18.5}, {"compound": "CN(C)c1nc(NN)nc(Nc2ccc(F)cc2)n1", "max response, negative = inhibition": 4.54}, {"compound": "COc1ccc(C(=O)NCc2nnc(SCC(=O)NC3=NCCS3)n2C)cc1", "max response, negative = inhibition": -0.0324}, {"compound": "CCc1ccc([C@@H]2CC(=O)[C@@H]3CN(S(=O)(=O)c4ccc(C)cc4)[C@H](c4ccc(Cl)cc4)C[C@@H]3N2S(=O)(=O)c2ccc(C)cc2)cc1", "max response, negative = inhibition": 3.16}, {"compound": "O=C(CCc1nnc(Cc2ccc3c(c2)OCO3)o1)NCCc1ccccc1Cl", "Potency": "21.2 µM (active)"}, {"compound": "CCn1c(Cc2cccs2)nnc1SCC(=O)c1ccc(C)cc1", "Potency": "16.8 µM (active)"}, {"compound": "COc1ccc(C(C)C)cc1-c1ccc2nncn2c1", "max response, negative = inhibition": -3.26}, {"compound": "CC(Sc1nnc2c(n1)C1CCC2(C)C1(C)C)C(=O)Nc1ccccc1", "note": "(stereo not drawn)", "max response, negative = inhibition": 1.59}, {"compound": "C[C@H]1CN([C@@H](C)CO)C(=O)CCCn2cc(nn2)CO[C@@H]1CN(C)C(=O)Nc1ccccc1", "max response, negative = inhibition": -14}, {"compound": "Cc1ccnc(SC2CC(=O)N(c3ccccc3)C2=O)n1", "note": "(stereo not drawn)", "max response, negative = inhibition": -15.5}, {"compound": "O=C(Cn1cnc2c(OCc3ccccc3)ncnc21)NCCCn1ccnc1", "max response, negative = inhibition": -12.9}, {"compound": "O=c1[nH]c(SCc2cccc(F)c2)nc2ccccc12", "max response, negative = inhibition": -13.9}, {"compound": "COc1ccccc1N1CC(C(=O)Nc2nnc(SCC(=O)NCC3CCCO3)s2)CC1=O", "note": "(stereo not drawn)", "max response, negative = inhibition": -29}, {"compound": "C[C@H]1CN(c2ccc(Br)cc2)C(=O)[C@@H]1CC(=O)Nc1ccc(Br)cc1", "max response, negative = inhibition": 1}, {"compound": "COc1ccc(CCCNC(=O)C2Cc3c(-c4cccc(C(N)=O)c4)ccnc3O2)cc1", "note": "(stereo not drawn)", "max response, negative = inhibition": -3.93}, {"compound": "NC(=O)C1(Nc2ccccc2Cl)CCCC1", "max response, negative = inhibition": -11.6}, {"compound": "O=S1(=O)C[C@@H](N2CCN(CCO)CC2)[C@H](COCc2ccccc2)N1", "max response, negative = inhibition": -14.5}, {"compound": "Cc1ccc2nc(N3C(=O)C(O)=C(C(=O)c4ccco4)C3c3cccc(O)c3)sc2c1", "note": "(stereo not drawn)", "Potency": "18.9 µM (active)"}, {"compound": "O=C(NCCO)c1cccc(-c2cccc3nccn23)c1", "max response, negative = inhibition": -13.3}, {"compound": "COc1cc(C(O)c2nc(-c3cnn(C)c3)cs2)ccc1F", "note": "(stereo not drawn)", "max response, negative = inhibition": -2.35}, {"compound": "C[C@H]1CN([C@@H](C)CO)C(=O)CCCn2cc(nn2)CO[C@@H]1CN(C)S(=O)(=O)c1ccc(-c2ccccc2)cc1", "max response, negative = inhibition": -23.9}, {"compound": "CC1(C(=O)Nc2cccc3c2CCCC3)CCN1C(=O)C1(c2ccccc2)CC1", "note": "(stereo not drawn)", "max response, negative = inhibition": 2.66}, {"compound": "Cn1cc(CCC(=O)NC2CC2)c2ccccc21", "max response, negative = inhibition": -19.7}, {"compound": "COc1ccc(-c2cc(=O)oc3cc(OCC(=O)N[C@@H](Cc4c[nH]c5ccccc45)C(=O)O)ccc23)cc1", "max response, negative = inhibition": -6.27}, {"compound": "COc1cccc(-c2cc(C(=O)N/N=C/c3ccc(OC)c(COC(C)=O)c3)c3ccccc3n2)c1", "Potency": "29.9 µM (active)"}, {"compound": "O=C(Oc1ccc(F)cc1)N1CCOCC1", "max response, negative = inhibition": -11.5}, {"compound": "O=C(NNC(=S)Nc1ccccc1)c1cccc(S(=O)(=O)N2CCOCC2)c1", "max response, negative = inhibition": 2.12}, {"compound": "CC(C)N1CCc2c(sc(NC(=O)Cc3ccccc3)c2C#N)C1", "max response, negative = inhibition": -26}]}]}
